Records with an inconclusive call do not appear. Values without a mark were called inactive. Active and inactive are the calls of the source. Calls follow the shape of the dose curve; as a rule, active = well fitted inhibition curve with a large enough effect; inconclusive = small, poorly fitted or top-dose-only effect; inactive = no such curve, though single readings can be large or run the other way.
What follows are molecules tested against N-terminal Xaa-Pro-Lys N-methyltransferase 1 (Homo sapiens) (UniProt Q9BV86) (assay: qHTS Assay for Inhibitors of N-terminal methyltransferase 1 (NTMT1): ThioGlo3 Assay Confirmatory Screen, Round 1.). Details: NTMT1 SAHH-coupled ThioGlo3 fluorescence, 30 min; series mostly up to 56.8 µM; activity change, negative = inhibition: at the top concentration.
Sequence of N-terminal Xaa-Pro-Lys N-methyltransferase 1 (Homo sapiens) (Q9BV86 whole entry, looked up): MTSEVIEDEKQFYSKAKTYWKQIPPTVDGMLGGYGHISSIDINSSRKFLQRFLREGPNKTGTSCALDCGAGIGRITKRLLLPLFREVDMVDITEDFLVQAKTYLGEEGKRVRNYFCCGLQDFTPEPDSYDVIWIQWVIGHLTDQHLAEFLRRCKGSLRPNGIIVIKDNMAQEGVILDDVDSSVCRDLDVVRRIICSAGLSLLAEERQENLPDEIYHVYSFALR
How it was run: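 Human NTMT1 at 125 nM was preincubated 1 min at room temperature with compounds at various concentrations or 1 uM RCC1-6 control. Substrate mix (100 uM SAM, 10 uM SAHH, 15 uM ThioGlo3) was added, and fluorescence (Ex 340/Em 450 nm) was read at start and after 30 min, normalized to background.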
Also: nearly all actives have a fitted effect of over 80% in size.
For activity change, negative = inhibition in this document: 0% is about no effect.
Potency is read from the fitted curve at half-maximal effect.

| SMILES | Potency | activity change, negative = inhibition [%] |
| --- | --- | --- |
| COc1cc2c(NC3CCN(C)CC3)nc(N3CCCN(C)CC3)nc2cc1OCCOCCN1CCCC1 | 27.1 µM (active) | – |
| CCNc1nc(N2CCCN(C)CC2)nc2cc(OC)c(OC)cc12 | 34.1 µM (active) | – |
| COc1cc2c(NC3CCN(C)CC3)nc(N3CCCN(C)CC3)nc2cc1O | 24.1 µM (active) | – |
| COc1cc2c(NC3CCN(C(C)C)CC3)nc(N3CCCN(C)CC3)nc2cc1OCCCN(C)C | 24.1 µM (active) | – |
| Nc1ncnc2c1nc(Br)n2C1OC(CO)C(O)C1O (stereo unspecified) | – | -4.56 |
| COc1cc2c(NC3CCN(C)CC3)cc(N3CCCCN(C)CC3)cc2cc1OCCOCCN(C)C | 27.1 µM (active) | – |
| COc1cc2c(NC3CCN(C)CC3)nc(N3CCCN(C)CC3)nc2cc1OCCCN(C)C | 27.1 µM (active) | – |
| COc1cc2c(NC3CCN(C)CC3)nc(N3CCCN(C)CC3)nc2cc1OCCCCCN(C)C | 24.1 µM (active) | – |
| COC1C(O)C(CO)OC1n1cnc2c(NC3CCCCC3)ncnc21 (stereo unspecified) | – | 14.5 |
| COc1cc2nc(N3CCN(C)CC3)nc(N3CCOCC3)c2cc1OC | 21.5 µM (active) | – |
| COc1cc2c(NC3CCN(C4CCCCC4)CC3)nc(N3CCCN(C)CC3)nc2cc1OCCCN1CCCCC1 | 24.1 µM (active) | – |
| COc1cc2c(NC3CCN(C)CC3)nc(N3CCCN(C)CC3)nc2cc1OCCN(C)CCN(C)C | 27.1 µM (active) | – |
| COc1cc2nc(N3CCN(C)CC3)nc(NCCN(C)C)c2cc1OC | 24.1 µM (active) | – |
| CNc1ncnc2c1ncn2[C@@H]1O[C@H](CO)C(O)[C@H]1O (stereo partly specified) | – | 7.24 |
| CCN(c1cc(C#CCN2CCOCC2)cc(C(=O)NCc2c(C)cc(C)[nH]c2=O)c1C)C1CCC(N(C)CCOC)CC1 (stereo unspecified) | – | 1.3 |
| OC[C@H]1O[C@H](n2cnc3c(NC4CCCC4)nc(Cl)nc32)[C@@H](O)[C@@H]1O | – | -26.2 |
| Nc1ncnc2c1ncn2[C@@H]1O[C@H](COP(=O)(O)OP(=O)(O)O)[C@@H](O)[C@H]1O | – | -3.45 |
| COc1cc2c(NC3CCN(C)CC3)nc(N3CCCN(C)CC3)nc2cc1OCCCCCN | 24.1 µM (active) | – |

| SMILES | Potency | activity change, negative = inhibition [%] |
| --- | --- | --- |
| CCC(CC)n1ccc2c(C(=O)NCc3c(C)cc(C)[nH]c3=O)cc(C#N)cc21 | 15.2 µM (active) | – |
| COc1cc2nc(N3CCN(C(N)=O)CC3)nc(NC3CC3)c2cc1OC | 27.1 µM (active) | – |
| Nc1ncnc2c1ncn2[C@H]1C[C@H](O)[C@@H](CO)O1 | – | -5.23 |
| Nc1nc(Cl)nc2c1ncn2[C@@H]1O[C@H](CO)[C@H](O)[C@H]1O | – | -11.3 |
| C[S+](CC[C@H](N)C(=O)O)C[C@H]1O[C@@H](n2cnc3c(N)ncnc32)[C@H](O)[C@@H]1O (stereo partly specified) | inactive | – |
| CNCCCOc1cc2nc(N3CCCN(C)CC3)nc(NC3CCN(C)CC3)c2cc1OC | 24.1 µM (active) | – |
| COc1cc2c(NC3CCN(C)CC3)nc(N3CCCN(C)CC3)nc2cc1OCCCCN | 21.5 µM (active) | – |
| COc1cc2c(NC3CCN(C(C)C)CC3)nc(N3CCC(F)(F)CC3)nc2cc1OCCCN1CCCCC1 | 6.81 µM (active) | – |
| CO[C@@H]1[C@@H]2OP(=O)(O)OC[C@H]2O[C@H]1n1c(Sc2ccc(Cl)cc2)nc2c(N)ncnc21 | – | -11.6 |
| COc1cc2nc(N3CCOCC3)nc(NC(C)C)c2cc1OC | 24.1 µM (active) | – |
| COc1cc2nc(N(C)C)nc(NC3CCN(C)CC3)c2cc1OC | 24.1 µM (active) | – |
| CNC(=O)[C@H]1O[C@@H](n2cnc3c(N)ncnc32)[C@H](O)[C@@H]1O | – | 8.67 |
| COc1cc2nc(N3CCCN(C)CC3)nc(N3CCN(C)CC3)c2cc1OC | 8.57 µM (active) | – |
| Nc1ncnc2c1ncn2[C@@H]1O[C@H](C[C@@H](N)CC[C@H](N)C(=O)O)[C@@H](O)[C@H]1O | – | 9.35 |
| CSc1nc(N)c2ncn([C@@H]3O[C@H](COP(=O)(O)OP(=O)(O)O)C(O)[C@H]3O)c2n1 (stereo partly specified) | – | -17.9 |
| COc1cc2c(NC3CCN(C(C)C)CC3)nc(N3CCCN(CC4CCCCC4)CC3)nc2cc1OCCCN1CCCC1 | 24.1 µM (active) | – |
| COc1cc2c(NC3CCN(C(C)C)CC3)nc(N3CCCN(C)CC3)nc2cc1OCCOCCN(C)C | 24.1 µM (active) | – |
| OCC1OC(n2cnc3c(=S)nc[nH]c32)C(O)C1O (stereo unspecified) | 13.6 µM (active) | – |
